This is an account of results in PubChem BioAssay (NCATS).

Unmarked numbers belong to inactive results. Results filed as inconclusive are left out. Activity calls are given as the source filed them. Unless noted, calls come from the whole dose curve; as a rule, active = well fitted curve in the direction sought with a large enough effect; inconclusive = small, poorly fitted or top-dose-only effect, or another doubt; inactive = no such curve, though single readings can be large; an effect the other way counts as inactive or inconclusive.

In one test the test system is C33A. The test can be described thus: Primary qHTS to identify gynecologic anti-cancer compounds using libraries of approved drugs and bioactive compounds (AID 1345084). Note: nearly all actives have a fitted effect of over 55% in size. Note: potency is the fitted concentration of half-maximal effect. The settings on record: Gynecologic cancer cell panel viability, ATPlite luminescence, 48 h; series mostly up to 57.5 µM. A digest of the protocol:
(§1)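 48 h compound exposure at 37 C, 5% CO2; five-point qHTS. ATPlite luminescence readout of cell ATP.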

The next test deals with CASKI. The description is as above. The settings on record: Gynecologic cancer cell panel viability, ATPlite luminescence, 48 h; series mostly up to 57.5 µM. A digest of the protocol: as §1
Background: ATP-based viability assays read luminescence as a measure of living cells.

The test system of a further test is Es-2. The description is as above. The settings on record: Gynecologic cancer cell panel viability, ATPlite luminescence, 48 h; series mostly up to 57.5 µM. In short, it runs like this:
as §1

The test system of another test is HeLa. The description is as above. Conditions: Gynecologic cancer cell panel viability, ATPlite luminescence, 48 h; series mostly up to 57.5 µM. In short, it runs like this: as §1
In the next test the test system is Hek293T. The test is described as above. Conditions: Gynecologic cancer cell panel viability, ATPlite luminescence, 48 h, control line for the selectivity index; series mostly up to 57.5 µM. In short, it runs like this:
as §1

Another test concerns JEG-3. Described as above. The settings on record: Gynecologic cancer cell panel viability, ATPlite luminescence, 48 h; series mostly up to 57.5 µM. In short, it runs like this:
as §1

A further test relates to OV90. The description is as above. The settings on record: Gynecologic cancer cell panel viability, ATPlite luminescence, 48 h; series mostly up to 57.5 µM. A digest of the protocol: as §1
The subject of a further test is PA-1. Described as above. The settings on record: Gynecologic cancer cell panel viability, ATPlite luminescence, 48 h; series mostly up to 57.5 µM. A digest of the protocol: as §1
A further test has as its system Tov-21-G. Described as above. Conditions: Gynecologic cancer cell panel viability, ATPlite luminescence, 48 h; series mostly up to 57.5 µM. In short, it runs like this:
as §1

The test system of a further test is Tov112D. The description is as above. Conditions: Gynecologic cancer cell panel viability, ATPlite luminescence, 48 h; series mostly up to 57.5 µM. A digest of the protocol:
as §1

Test [1] in a line: Drug repurposing screens with cells derived from glioblastoma tumor samples (AID 1345199). For activity, negative = cell killing: % is set by controls: 0 for no effect and ±100 for the full control effect. Note: nearly all actives have a fitted effect of over 40% in size. Note: potency is the fitted concentration of half-maximal effect. Conditions: GBM patient neurospheres viability, ATP luminescence, 48 h. A digest of the protocol: (§2)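 Primary testing used CD133+ neurospheres from four GBM patients, seven concentrations, 48 h exposure and ATP-based viability; confirmation added three slower-growing patient lines.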
The next test concerns astro. The test is described as above. The settings on record: viability, ATP luminescence, 48 h; series mostly up to 45.9 µM. A digest of the protocol:
as §2

The next test has as its system CAOV3. The test can be described thus: Primary qHTS to identify gynecologic anti-cancer compounds using libraries of approved drugs and bioactive compounds (AID 1345084). Note: nearly all actives have a fitted effect of over 55% in size. Note: potency is the fitted concentration of half-maximal effect. Conditions: Gynecologic cancer cell panel viability, ATPlite luminescence, 48 h; series mostly up to 57.5 µM. A digest of the protocol:
as §1

A further test relates to SKOV3. Described as above. Conditions: Gynecologic cancer cell panel viability, ATPlite luminescence, 48 h; series mostly up to 57.5 µM. In short, it runs like this:
as §1

The target in test [2] is Nuclear receptor subfamily 1 group I member 2 (Rattus norvegicus) (UniProt Q9R1A7). The test can be described thus: qHTS assay for small molecule activators of the rat pregnane X receptor (rPXR) signaling pathway (AID 651751; call rule not given here; note: 0% is about no effect). The settings on record: rPXR reporter cells, luciferase (One-Glo), 24 h.
A short description of test [3]: qHTS assay for small molecule activators of the human pregnane X receptor (PXR) signaling pathway (AID 720659; call rule not given here; note: 0% is about no effect).
The mark [4] stands for this setting: at 45.9 µM (top of the series), tumour line B.
Setting [5] is: at 45.9 µM (top of the series), tumour line D.
Setting [6] is: at 91.6 µM (top of the series), tumour line B.

Nuclear receptor subfamily 1 group I member 2 (Rattus norvegicus), sequence (Q9R1A7 whole entry, looked up): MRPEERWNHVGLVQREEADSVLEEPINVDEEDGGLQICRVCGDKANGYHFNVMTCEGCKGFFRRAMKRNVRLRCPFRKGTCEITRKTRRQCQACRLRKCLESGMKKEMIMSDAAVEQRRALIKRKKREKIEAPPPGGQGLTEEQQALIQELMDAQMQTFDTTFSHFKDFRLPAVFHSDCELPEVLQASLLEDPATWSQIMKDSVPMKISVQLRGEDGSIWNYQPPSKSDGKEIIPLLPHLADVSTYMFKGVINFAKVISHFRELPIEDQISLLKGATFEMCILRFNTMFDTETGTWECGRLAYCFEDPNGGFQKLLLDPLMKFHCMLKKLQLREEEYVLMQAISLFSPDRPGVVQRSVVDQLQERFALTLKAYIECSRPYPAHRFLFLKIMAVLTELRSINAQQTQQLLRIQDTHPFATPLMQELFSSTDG

In the case of `CN1C(=O)CN=C(c2ccccc2)c2cc(Cl)ccc21`, the Potency result with C33A, in the test with CASKI, in the test on Es-2, in the test on HeLa, with Hek293T and with JEG-3 was “inactive” each time. Further, the Potency entry in the test with OV90, with PA-1, with Tov-21-G and in the test with Tov112D was “inactive” throughout. The activity, negative = cell killing in test [1] (setting [4]) is -4.05%; in test [1] (setting [5]) it was -1.05%.

Turning to `COc1ccc2c3c1O[C@H]1[C@@H](O)C=C[C@H]4[C@@H](C2)N(C)CC[C@@]341`, the results for the Potency (with CASKI; in test [1] (tumour line A)) were 31.6 µM (active) and 44.7 µM (active), respectively. The activity, negative = cell killing in test [1] (setting [6]) was -11%; in [1] (at 91.6 µM (top of the series), tumour line D), -4.9%. Also, the Potency entry in the test on astro is “inactive”.

On to `CN1C(=O)[C@@H](NC(=O)c2cc3ccccc3[nH]2)N=C(c2ccccc2)c2ccccc21`, for which the Potency entry in the test with C33A, in the test with HeLa, in the test with Hek293T, in the test with JEG-3, in the test with PA-1 and in the test with Tov-21-G was “inactive” throughout. Further, the Potency result with Tov112D and with astro was “inactive” each time. Moreover, the activity, negative = cell killing is 8.15% in test [1] (setting [4]) and -1.15% in test [1] (setting [5]).

As for `CC#C[C@]1(O)CC[C@H]2[C@@H]3C[C@H](C)C4=CC(=O)CC[C@]4(C)[C@H]3CC[C@@]21C`, the Potency result in the test with C33A, in the test with CASKI, in the test on Es-2, with Hek293T, in the test on Tov-21-G and in the test with Tov112D was “inactive” each time. Moreover, the Potency was 6.31 µM (active) with HeLa and 25.1 µM (active) in the test on PA-1.

Turning to `NC1(c2ccccc2)CCCCC1`, the Potency result in the test on CAOV3, in the test on CASKI, with Es-2, in the test on Hek293T, in the test with JEG-3 and in the test on OV90 was “inactive” in each case. The Potency result in the test on PA-1, in the test with Tov-21-G and in the test on astro was “inactive” in each case. In addition, the activity, negative = cell killing in [1] (setting [6]) is -7.4%. Further, in test [1] (tumour line A), the Potency is 63.1 µM (active).

For the molecule `COP(=S)(OC)Oc1ccc(Sc2ccc(OP(=S)(OC)OC)cc2)cc1`, the Potency result in the test on C33A, with CASKI, in the test on Es-2, in the test on HeLa, in the test with JEG-3 and with OV90 was “inactive” in each case. The Potency result in the test with PA-1, in the test on SKOV3, in the test with Tov-21-G and in the test with Tov112D was “inactive” in each case. In [2], the max response was 1.29%. Moreover, the call in [3] was inactive.

Turning to `O=C(N[C@H]1N=C(c2ccccc2F)c2cccc3c2N(CC3)C1=O)c1cc2ccccc2[nH]1`, the Potency entry with CASKI, in the test on Es-2, with HeLa, in the test with Hek293T, with JEG-3 and with OV90 was “inactive” each time. For the same molecule, the Potency result in the test with PA-1, with Tov-21-G, in the test on Tov112D and in the test with astro was “inactive” in each case. Also, the activity, negative = cell killing in test [1] (setting [4]) was 9.35%.

As to `CCCCCCCCC(=O)NCc1ccc(O)c(OC)c1`, the Potency result in the test on CASKI, with HeLa, in the test with Hek293T, with JEG-3, in the test with OV90 and with Tov-21-G was “inactive” in each case. For the same molecule, the Potency result in the test with astro was “inactive”. The activity, negative = cell killing in test [1] (setting [4]) is -1.62%; in test [1] (setting [5]) it was -6.9%. Also, the Potency in [1] (tumour line A) is 12.6 µM (active). In addition, in test [2], the max response is 2.01%. In [3], the molecule was classed as inactive.

As for `CCO[C@H]1O[C@@H]2OC3(C)CC[C@H]4[C@H](C)CC[C@@H]([C@H]1C)[C@@]24OO3`, the Potency entry in the test on C33A, in the test with CASKI, in the test on Es-2, in the test on HeLa, in the test with JEG-3 and in the test with OV90 was “inactive” in each case. For the same molecule, the Potency result with PA-1, with SKOV3, in the test with Tov-21-G and in the test with Tov112D was “inactive” throughout.

For `O=C(O)Cc1ccccc1`, the Potency entry with C33A, in the test on CASKI, in the test on Es-2, with HeLa, with Hek293T and with JEG-3 was “inactive” throughout. Further, the Potency result in the test on PA-1, in the test with SKOV3, with Tov-21-G, in the test with Tov112D and in the test on astro was “inactive” in each case. Moreover, the activity, negative = cell killing in test [1] (setting [4]) was -8.63%; in [1] (setting [5]), -22.9%; in test [1] (at 46 µM (top of the series), tumour line A), -19.6%.
